# Screens as filed in PubChem BioAssay.
# NadD block: inhibitors of Staphylococcus aureus NadD; purified NadD enzyme, colorimetric absorbance read-out; inhibition, % at 20 µM; 0.78% of 360,000 active; AID 602399; in the data active = inhibition above about 26%
# rCAG RNA binder: molecules binding r(CAG) RNA repeats | r(CAG) RNA repeat, TO-PRO-1 dye displacement fluorescence | inhibition, % at 3 µM | 1.3% of 370,000 active | AID 651821;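 active = inhibition above the plate cutoff, the mean of all test compounds on that plate plus 3 SD, cut at about 35% in these data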;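 note: 0% = DMSO alone and 100% = 100 µM mitoxantrone as full dye displacement; higher means more dye released from RNA so lower well fluorescence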
# MsrA inhibitor: bovine MsrA inhibition; inhibition, % at 15.5 µM; purified bovine MsrA, absorbance read-out; 0.75% of 360,000 active; in the data active = inhibition above about 4.5%;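 note: 0% = vehicle wells with enzyme and 100% = reference inhibitor wells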
# bovine MsrA act: bovine methionine sulfoxide reductase A activation. purified bovine MsrA, absorbance read-out. activation, % at 10.6 µM. 0.3% of 360,000 active; in the data active = activation above about 7.5%;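 note: 0% = vehicle and 100% = reference activator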
# Pemphigus Ab inh: human desmoglein-3 autoantibody binding inhibition; AID 588358; DSG3-coupled beads, scFv-anti-DSG3-GFP binding, flow cytometry; stronger effect = lower value; P32926; binding (percent of control), % at 10 µM; 0.48% of 310,000 active;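 active = binding more than 3 SD below its plate's average and above zero; inconclusive = below that plate limit but binding exactly zero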;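 note: hits lower antibody fragment binding to DSG3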
# DAGLB inhibitor: diacylglycerol lipase beta (human) inhibition; HEK293T DAGLB membrane lysate, EnzChek fluorogenic substrate; 0.059% of 340,000 active; Q8NCG7; inhibition, % at 5.17 µM; in the data active = inhibition above about 34%;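 note: 0% = enzyme with vehicle and 100% = wells lacking enzyme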
# Target sequence (Q8NCG7 whole entry, looked up): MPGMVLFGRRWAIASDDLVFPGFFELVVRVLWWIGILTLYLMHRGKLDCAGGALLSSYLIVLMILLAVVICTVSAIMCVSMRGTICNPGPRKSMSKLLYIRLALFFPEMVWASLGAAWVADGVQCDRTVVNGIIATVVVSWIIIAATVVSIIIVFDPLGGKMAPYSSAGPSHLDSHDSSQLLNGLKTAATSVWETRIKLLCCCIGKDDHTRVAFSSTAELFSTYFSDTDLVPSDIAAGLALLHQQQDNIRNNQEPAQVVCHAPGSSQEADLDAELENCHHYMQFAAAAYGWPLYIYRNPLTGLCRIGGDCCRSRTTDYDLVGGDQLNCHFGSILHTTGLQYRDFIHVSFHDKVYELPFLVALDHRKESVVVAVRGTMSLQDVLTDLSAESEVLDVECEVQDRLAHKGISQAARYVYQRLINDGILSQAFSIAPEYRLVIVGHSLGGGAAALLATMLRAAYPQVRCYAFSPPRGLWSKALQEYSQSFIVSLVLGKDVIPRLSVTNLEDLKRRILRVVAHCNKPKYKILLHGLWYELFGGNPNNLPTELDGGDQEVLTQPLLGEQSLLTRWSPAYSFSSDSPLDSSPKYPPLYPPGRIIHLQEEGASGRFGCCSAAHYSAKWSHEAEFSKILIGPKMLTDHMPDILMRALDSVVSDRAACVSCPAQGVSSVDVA
# MsrA activ conf: bovine methionine sulfoxide reductase A activation confirmed. shares compounds with bovine MsrA act. purified bovine MsrA, absorbance read-out. activation, % at 10.6 µM. 12% of 1,000 active. AID 602270; in the data active = activation above about 4%;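 note: enzyme coupled to thioredoxin and thioredoxin reductase with NADPH; 0% = vehicle wells and 100% = reference activator wells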
# Starred values were filed as active, the others as inactive; ? = inconclusive; / = no result given. Hits are enriched below; roughly 3.2% of the tested compounds scored in any of these assays.
SMILES,NadD block,rCAG RNA binder,MsrA inhibitor,bovine MsrA act,Pemphigus Ab inh,DAGLB inhibitor,MsrA activ conf
CCN(CC)C(=O)Oc1cc2c(-c3cc4cccc(OC)c4o3)cc(=O)oc2cc1C,-0.7,7.8,0.3,-2.9,102.9,-4.6,/
O=C(c1ccco1)[C@@H]1[C@@H]2C(=O)N(c3ccc(F)cc3)C(=O)[C@@H]2C2c3ccccc3C=CN21 (stereo partly drawn),/,17.0,-1.5,/,/,/,/
COc1ccc(CC(=O)Nc2ccc(S(=O)(=O)Nc3cc(OC)nc(OC)n3)cc2)cc1,-0.9,20.1,-0.3,-13.5,99.4,-2.1,/
c1ccc(-c2c[nH]c3ccc(OCCN4CCOCC4)c(-c4ccccc4)c23)cc1,/,3.4,/,/,/,/,/
Cc1ccc(C(=O)OCC(=O)Nc2cccc(S(=O)(=O)N3CCCCC3)c2)s1,-3.9,5.9,4.0,0.3,93.8,-6.9,/
CCOc1ccc(NC(=O)CSCc2cnn(-c3ccccc3)c2-n2cccc2)cc1,-13.4,-6.2,-0.4,8.8*,97.0,-12.3,0.6
CCOc1ccc2oc(C(=O)OCC(=O)N3C(C)CCCC3C)c(C)c2c1 (stereo not drawn),-6.8,0.9,0.9,8.7*,100.8,-7.8,-1.0
CC(C)(C)OC(=O)N(CCc1ccccc1)Cc1cccc(OCc2cccc(NC(=O)c3ccccc3)c2)c1,-3.9,9.5,0.6,-2.0,97.2,-18.3,/
O=C(NCc1ccccc1F)C1CC(=O)N(c2ccc3c(c2)OCCO3)C1 (stereo not drawn),-1.0,-2.7,-0.4,9.5*,98.2,0.2,-1.8
O=C(Nc1scc(-c2ccc(F)cc2)c1C(=O)O)c1ccco1,-5.1,16.6,4.0,-2.0,106.7,4.6,/
CC(COc1ccc(C(F)(F)F)cc1)CN1CCC(C(O)(c2ccccc2)c2ccccc2)CC1 (stereo not drawn),/,2.4,/,/,/,/,/
CC(C)CN(C(=O)COc1ccc(Br)cc1C=O)C1CCS(=O)(=O)C1 (stereo not drawn),2.4,-1.6,0.4,-1.8,102.2,0.4,/
O=C(C1CC(=O)N(c2ccc3c(c2)OCCO3)C1)N1CCN(c2ccccc2)CC1 (stereo not drawn),-1.9,-0.1,-0.1,9.4*,103.0,0.8,0.4
COc1ccc(S[C@]2(C(=O)N3CCN(C(C)=O)CC3)CC(=O)N(C(=O)CCc3ccccc3)[C@@H]2c2ccc(OC)cc2)cc1,/,9.8,/,/,/,/,/
Cc1ccc(Cn2nnc3c(=O)[nH]c(C4CCN(C(=O)Cc5cccs5)CC4)nc32)cc1,1.6,-0.1,0.4,7.7*,97.9,-0.9,-0.5
O=S(=O)(Nc1ccccc1Cl)c1ccc(NS(=O)(=O)c2cccs2)cc1,-15.6,19.0,-0.8,7.7*,98.7,1.6,0.3
CC1=C(C)CS(=O)N(c2ccc(S(N)(=O)=O)cc2)C1 (stereo not drawn),3.7,1.8,-1.4,7.8*,/,-0.2,-3.3
Cc1ccc(S(=O)(=O)N2CCC(C(=O)OCC(=O)N3CCc4ccccc43)CC2)cc1,-1.1,-0.1,-0.5,8.4*,/,-1.7,-0.3
COc1ccccc1CNC(=O)CCNC(=O)Cn1cnc2ccccc2c1=O,-2.9,-1.5,-0.6,8.8*,102.9,-3.0,-0.2
CCN(CC)S(=O)(=O)c1ccc(N2CCCCC2)c(NC(=O)/C=C/c2ccc(OC)c(OC)c2)c1,11.3,9.6,1.6,15.3*,98.8,-4.7,3.0
CC12CN(C(=O)c3ccccc3)C3(C#N)CC1CCC23C (stereo not drawn),0.1,0.0,-0.6,13.5*,95.6,-0.4,-0.3
CCCOc1ccc(-c2nc(=S)[nH][nH]2)cc1,2.3,3.0,1.5,9.2*,111.2,-1.3,3.1
CC(=O)C1CCC2C3CC=C4CC(SC(=N)N)CCC4(C)C3CCC12C (stereo not drawn),7.4,18.3,-1.2,-3.1,106.1,6.5,/
COc1ccc(NC(=O)NC(C)c2ccccc2)cc1 (stereo not drawn),-3.4,-4.2,-0.9,17.3*,107.2,0.6,-1.4
Cc1ccc(-c2noc(COc3ccccc3C)n2)cc1,-3.9,-2.8,1.3,8.1*,107.3,-21.4,-2.8
SMILES,NadD block,rCAG RNA binder,MsrA inhibitor,bovine MsrA act,Pemphigus Ab inh,DAGLB inhibitor,MsrA activ conf
COC1=CC(=O)c2nc(Cl)ccc2C1=O,3.4,5.2,0.3,11.9*,/,/,7.5*
O=c1[nH]c(=S)[nH]cc1Oc1ccc(Cl)cc1,5.9,5.1,0.4,9.0*,106.4,3.4,4.2*
C[C@H]1CN([C@@H](C)CO)S(=O)(=O)c2ccc(Br)cc2O[C@H]1CN(C)C(=O)Cc1ccncc1,-7.3,0.2,1.6,-2.4,/,/,/
O=C(c1ccccc1)N1CCN(C(=O)c2cc3ccccc3o2)CC1,-5.5,4.0,-0.6,7.7*,73.7,-0.1,-1.2
COc1cc2c(cc1OC)C(c1cc([N+](=O)[O-])ccc1O)NCC2 (stereo not drawn),-3.7,-0.1,0.1,9.0*,102.5,0.0,-7.3
CCN(CC)C1Oc2cc3c(cc2C(c2cc(OC)c(OC)c(OC)c2)C1C)OCO3 (stereo not drawn),-5.3,0.6,1.4,-5.3,95.5,-1.6,/
O=C(COC(=O)C1(c2ccc(Cl)cc2)CCCC1)Nc1ncc(C(F)(F)F)cc1Cl,-0.2,-3.0,-0.2,8.8*,100.8,-12.7,3.4
O=C(C1CCN(S(=O)(=O)N2CCOCC2)CC1)N1CCN(c2ccccc2)CC1,-3.5,3.2,0.0,10.2*,102.4,-0.2,-1.7
O=C(CSc1cccc[n+]1[O-])Nc1cc([N+](=O)[O-])ccc1Cl,-9.2,-0.9,0.5,3.9,115.6,0.5,/
COc1cc(Cl)c(CNC[C@H]2O[C@@H](n3cnc4c(N)ncnc43)[C@H](O)[C@@H]2O)c(Cl)c1O,-1.8,0.6,2.1,-4.8,99.7,-2.1,/
Cn1c(SCCOc2ccccc2Cl)nnc1-c1ccncc1,-3.6,-4.0,-1.7,8.5*,96.6,-1.2,0.5
Cn1c(Oc2ccncc2)nc2cc(-c3ccsc3)sc2c1=O,-2.3,0.3,2.7,15.1*,/,/,-2.0
Cc1cc(/C=C(\C#N)C(=O)NCC2CCCO2)c(C)n1-c1ccc(Cl)cc1 (stereo not drawn),2.0,3.9,3.7,-2.9,95.0,-3.4,/
Cc1cc(C)n(-c2ccc(-n3ccnc3)nn2)n1,-0.8,-1.1,-0.5,-0.7,106.1,0.7,/
CCCCCC/C(C)=C1/SC(=S)NC1=O,2.0,28.3,2.6,-13.3,120.4,10.6,/
CC(C)CCN1CCC(CN2C(=O)C(=O)NC[C@@H]2CC(C)C)CC1,-7.3,-0.3,0.6,11.6*,/,/,1.1
COc1ccc2oc(C(=O)OCC(=O)N3C(C)CCCC3C)c(C)c2c1 (stereo not drawn),-7.0,-5.7,-0.4,-2.7,110.3,-4.0,/
CCN(CC)c1ccc(C(=O)NNC(=O)Cn2c(=O)cnc3ccccc32)cc1,0.2,2.7,1.7,-7.8,101.4,-1.8,/
Cc1nnc(Sc2c(N)n(C)c(=O)[nH]c2=O)s1,-5.3,1.2,-1.4,11.5*,93.9,-4.1,-1.5
CCOC(=O)C1CCCN(C/C=C/c2ccccc2[N+](=O)[O-])C1 (stereo not drawn),-3.8,-0.6,-0.4,7.9*,100.1,-2.5,-1.0
Cc1cccc(NNC(=S)Nc2c(C)cccc2C)c1,-3.2,-0.9,1.3,8.0*,95.5,-0.7,1.4
CCOC(=O)CC[C@@H]1CC[C@]2(CCCN(C(=O)c3ccco3)C2)O1,/,2.8,/,/,/,/,/
C[C@H](CO)N1C[C@H](C)[C@H](CN(C)C(=O)Nc2ccc(N3CCCCC3)cc2)OCc2cnnn2CCCC1=O,/,5.5,-0.4,/,/,/,/
